Reference: PubChem BioAssay (Tox21)
Where “and” joins values, the source holds several entries; their conditions need not be identical. Identical values can stand only once. Inconclusive results are not listed. Calls of active or inactive are those of the source. Unless noted, calls come from the whole dose curve; as a rule, active = well fitted curve in the direction sought with a large enough effect in the repeat runs; inconclusive = weak or mixed curves; inactive = flat fitted curve, though single readings scatter.

What was measured:
[1] = qHTS assay to test for compound auto fluorescence at 535 nm (green) in HEK293 cells (AID 720680)
[2] = qHTS assay to test for compound auto fluorescence at 535 nm (green) in HEK293 cell free culture (AID 720682)
Outline: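 Green-label autofluorescence (485 nm excitation, 535 nm emission) measured on compound added to cell-free culture medium (DMEM, 10% FBS). Output is expressed relative to fluorescein.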

[3] = qHTS assay to test for compound auto fluorescence at 590 nm (red) in HEK293 cell free culture (AID 720683)
Outline: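 Red-channel autofluorescence of compounds in culture medium (DMEM, 10% FBS), no cells, measured at 540/590 nm. Rose Bengal sodium is the reference fluorophore for equivalence.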

[4] = qHTS assay to test for compound auto fluorescence at 590 nm (red) in HepG2 cell free culture (AID 720684)
Outline: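 Steps: dispense MEM/10% FBS medium, no cells; pin compound or DMSO vehicle; read red channel, Ex/Em 540/590 nm. Output given as Rose Bengal sodium equivalents.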

[5] = qHTS assay to test for compound auto fluorescence at 460 nm (blue) in HepG2 cell free culture (AID 720685)
Outline: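 Compound (23 nL) or DMSO pinned into cell-free MEM with 10% FBS; blue fluorescence read at 405/460 nm excitation/emission, expressed as auto-fluorescence equivalency to triamterene.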

[6] = qHTS assay to test for compound auto fluorescence at 535 nm (green) in HepG2 cell free culture (AID 720686)
[7] = qHTS assay to test for compound auto fluorescence at 460 nm (blue) in HepG2 cells (AID 720687)
Outline: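 Blue-channel autofluorescence (Ex/Em 405/460 nm, triamterene-equivalent) was measured after 1 hr compound exposure at 37 C, 5% CO2. Cells were HepG2, plated overnight at 37 C in MEM plus 10% FBS.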

[8] = molecular target: Glucocorticoid receptor (Homo sapiens) (UniProt P04150); assay: qHTS assay to identify small molecule agonists of the glucocorticoid receptor (GR) signaling pathway (AID 720691; active = well fitted activation curve with a large enough effect in the signal ratio in the repeat runs, not every such curve was filed as active; the % refers to the signal ratio; note: potency is the fitted concentration of half-maximal effect)
Sequence of Glucocorticoid receptor (Homo sapiens) (P04150 whole entry, looked up): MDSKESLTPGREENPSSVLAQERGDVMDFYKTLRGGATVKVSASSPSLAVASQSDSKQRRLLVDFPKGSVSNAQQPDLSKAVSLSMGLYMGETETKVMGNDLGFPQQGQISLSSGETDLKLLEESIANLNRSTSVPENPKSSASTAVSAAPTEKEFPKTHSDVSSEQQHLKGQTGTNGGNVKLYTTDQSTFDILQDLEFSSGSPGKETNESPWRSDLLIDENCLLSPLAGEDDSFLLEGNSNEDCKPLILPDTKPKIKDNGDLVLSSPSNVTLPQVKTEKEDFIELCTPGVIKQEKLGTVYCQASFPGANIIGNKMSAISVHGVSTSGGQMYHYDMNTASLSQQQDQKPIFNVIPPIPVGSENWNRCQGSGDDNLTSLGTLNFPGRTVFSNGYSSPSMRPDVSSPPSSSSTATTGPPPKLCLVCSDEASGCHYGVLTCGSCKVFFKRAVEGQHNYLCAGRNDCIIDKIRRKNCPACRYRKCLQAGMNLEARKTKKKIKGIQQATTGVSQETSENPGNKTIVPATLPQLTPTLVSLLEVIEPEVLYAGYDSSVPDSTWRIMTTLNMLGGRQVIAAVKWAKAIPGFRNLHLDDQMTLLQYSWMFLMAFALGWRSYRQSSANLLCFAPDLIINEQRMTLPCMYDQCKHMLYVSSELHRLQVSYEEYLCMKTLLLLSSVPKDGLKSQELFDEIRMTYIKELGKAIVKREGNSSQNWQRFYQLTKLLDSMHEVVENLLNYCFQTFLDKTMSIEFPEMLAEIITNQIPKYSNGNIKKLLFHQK
Outline: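 Reporter read-out: fluorescence intensity following 2 h room-temperature LiveBLAzer B/G FRET substrate loading. Prior step: GR-bla HeLa cells held 4 h, then treated 18 h at 37 C.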

[9] = qHTS assay to test for compound auto fluorescence at 460 nm (blue) in HEK293 cell free culture (AID 720681)
Outline: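 Blue fluorescence (Ex 405/Em 460 nm, triamterene-equivalent) was read immediately after pin transfer of compound or DMSO into medium (DMEM, 10% FBS) without cells.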

[10] = molecular target: Glucocorticoid receptor (Homo sapiens) (UniProt P04150); assay: qHTS assay to identify small molecule antagonists of the glucocorticoid receptor (GR) signaling pathway (AID 720692; active = well fitted inhibition curve with a large enough effect in the signal ratio in the repeat runs, not every such curve was filed as active; the % refers to the signal ratio; note: potency is the fitted concentration of half-maximal effect)
Outline: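 Dexamethasone (5 nM final) stimulated a stably integrated GRE-beta-lactamase reporter in HeLa cells during 18 h co-incubation with compounds; signal was quantified as fluorescence intensity of B/G FRET substrate after 2 h.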
% is set by controls: 0 for no effect and ±100 for the full control effect.

OCC(CO)N[C@H]1C[C@](O)(CO)[C@@H](O)[C@H](O)[C@H]1O
inactive: Potency [1] | Potency [2] | outcome [3] | outcome [4] | Potency [5] | Potency [6] | Potency [7] | Potency [8]

c1cnc2cc3c(cc2n1)C1CNCC3C1
inactive: Potency [1] | Potency [2] | outcome [3] | outcome [4] | Potency [5] | Potency [6] | Potency [7]

CCCCC(CC)COC(=O)CC(C(=O)OCC(CC)CCCC)S(=O)(=O)O (stereo not given)
inactive: Potency [1] | Potency [2] | outcome [3] | outcome [4] | Potency [5] | Potency [6] | Potency [7] | Potency [8]

c1ccc2n[nH]nc2c1
inactive: Potency [1] | Potency [2] | outcome [3] | outcome [4] | Potency [5] | Potency [6] | Potency [7] | Potency [8]

OCCN1CCNCC1
inactive: Potency [1] | Potency [9] | Potency [2] | outcome [3] | outcome [4] | Potency [5] | Potency [6] | Potency [7] | Potency [8] | Potency [10]

CCCN[C@H]1CCc2nc(N)sc2C1
inactive: Potency [9] | Potency [2] | outcome [3] | outcome [4] | Potency [5] | Potency [6] | Potency [7]

O=C(O)c1cn(-c2ccc(F)cc2)c2cc(N3CCNCC3)c(F)cc2c1=O
inactive: Potency [1] | Potency [2] | outcome [3] | outcome [4] | Potency [5] | Potency [6] | Potency [7] | Potency [8] | Potency [10]

O=C1NCC2(CCN(CCc3ccccc3)CC2)O1
inactive: Potency [1] | Potency [2] | outcome [3] | outcome [4] | Potency [5] | Potency [6] | Potency [7] | Potency [8]

COc1ccc(CCN2CCC(Nc3nc4ccccc4n3Cc3ccc(F)cc3)CC2)cc1
inactive: Potency [9] | Potency [2] | outcome [3] | outcome [4] | Potency [5] | Potency [6] | Potency [7]

C[N+]1([O-])CCOCC1
inactive: Potency [1] | Potency [2] | outcome [3] | outcome [4] | Potency [5] | Potency [6] | Potency [7] | Potency [8]

CC(C)(O)CCC(C)(C)O
inactive: Potency [1] | Potency [2] | outcome [3] | outcome [4] | Potency [5] | Potency [6] | Potency [7] | Potency [8]

NC(=Nc1ccccc1)Nc1ccccc1
inactive: Potency [1] | Potency [2] | outcome [3] | outcome [4] | Potency [5] | Potency [6] | Potency [7] | Potency [8]

Oc1c(Cl)cc(Cl)cc1Sc1cc(Cl)cc(Cl)c1O
inactive: Potency [9] | Potency [2] | outcome [3] | outcome [4] | Potency [5] | Potency [6] | Potency [7]

CC[C@H]1CN2CCc3cc(OC)c(OC)cc3[C@@H]2C[C@@H]1C[C@H]1NCCc2cc(OC)c(OC)cc21
inactive: Potency [1] | Potency [2] | outcome [3] | outcome [4] | Potency [5] | Potency [6] | Potency [7] | Potency [8]

COc1nc(C)nc(Cl)c1NC1=NCCN1
inactive: fluorescence, % of fluorescein [1] -0.014% [at 18.6 µM] | activity change [2] 0.0521% [at 18.6 µM, stronger effect = higher value] | fluorescence, % of fluorescent control [3] 0.101% [at 18.6 µM] | fluorescence, % of Rose Bengal [4] 0.527% [at 18.6 µM] | fluorescence, % of fluorescent control [5] 0.0137% [at 18.6 µM] | fluorescence, % of fluorescein control [6] 0.0146% [at 18.6 µM] | fluorescence, % of fluorescent control [7] 0.0089% [at 18.6 µM] | Potency [8]

Nc1ccc(O)cc1
inactive: Potency [1] | Potency [9] | Potency [2] | outcome [3] | outcome [4] | Potency [5] | Potency [6] | Potency [7]
active: Potency [10] 49 µM

C=CC(=O)OCCCCCCOC(=O)C=C
active: Potency [10] 39.4 µM and 43.6 µM
inactive: Potency [1] | Potency [2] | outcome [3] | outcome [4] | Potency [5] | Potency [6] | Potency [7] | Potency [8]

Nc1cc(S(=O)(=O)O)cc2cc(S(=O)(=O)O)cc(O)c12
inactive: Potency [1] | Potency [2] | outcome [3] | outcome [4] | Potency [5] | Potency [6] | Potency [7] | Potency [8]

COc1ccc(Cc2cnc(N)nc2N)cc1OC
inactive: Potency [1] | Potency [2] | outcome [3] | outcome [4] | Potency [5] | Potency [6] | Potency [7] | Potency [8]

N[C@@H]1CONC1=O
inactive: Potency [1] | Potency [2] | outcome [3] | outcome [4] | Potency [5] | Potency [6] | Potency [7] | Potency [8]

O=Cc1ccc(Cl)cc1
inactive: Potency [1] | Potency [2] | outcome [3] | outcome [4] | Potency [5] | Potency [6] | Potency [7]

Cc1ccnc2c1NC(=O)c1cccnc1N2C1CC1
inactive: Potency [1] | Potency [2] | outcome [3] | outcome [4] | Potency [5] | Potency [6] | Potency [7] | Potency [8]

CCC[C@H](N[C@@H](C)C(=O)N1[C@H](C(=O)O)C[C@@H]2CCCC[C@@H]21)C(=O)OCC
inactive: Potency [1] | Potency [2] | outcome [3] | outcome [4] | Potency [5] | Potency [6] | Potency [7] | Potency [8]

NNCCc1ccccc1
inactive: Potency [1] | Potency [2] | outcome [3] | outcome [4] | Potency [5] | Potency [6] | Potency [7] | Potency [8]

Oc1c(Cl)cc(Cl)c(Cl)c1Cc1c(O)c(Cl)cc(Cl)c1Cl
inactive: Potency [1] | Potency [2] | outcome [3] | outcome [4] | Potency [5] | Potency [6] | Potency [7]

CC(=O)N[C@@H](CS)C(=O)O
inactive: Potency [1] | Potency [2] | outcome [3] | outcome [4] | Potency [5] | Potency [6] | Potency [7] | Potency [8]

CC(=O)O[C@]1(C(C)=O)CC[C@H]2[C@@H]3C[C@H](C)C4=CC(=O)CC[C@]4(C)[C@H]3CC[C@@]21C
inactive: Potency [1] | Potency [2] | outcome [3] | outcome [4] | Potency [5] | Potency [6] | Potency [7]
active: Potency [8] 37.9 nM and 21.9 nM
